Measurements taken from PubChem BioAssay (NCATS).
Records with an inconclusive call do not appear. Where a call stands in place of a potency, no number is given. The source made the active and inactive calls. The call rests on the fitted dose curve; in most records, active means well fitted curve in the direction sought with a large enough effect; inconclusive means small, poorly fitted or top-dose-only effect, or another doubt; inactive means no such curve, though single readings can be large; an effect the other way counts as inactive or inconclusive.

What was measured:
[1] = qHTS of pediatric cancer cell lines to identify multiple opportunities for drug repurposing: Primary screen for Rh30 cells (AID 1347107); further: series mostly up to about 46 µM; nearly all actives have a fitted effect of over 75% in size
Summary of the method: (§1)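 Cells (500-1,000/well) in growth media were settled 5 h at 37 degrees C, then given compounds for 48 h. Viability was read as CellTiter-Glo luminescence. Primary runs used MIPE at 11 points (0.78 nM-46 µM) and NPC at 8 points (0.59 nM-46 µM); follow-ups used 11 points.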

[2] = qHTS of pediatric cancer cell lines to identify multiple opportunities for drug repurposing: Primary screen for Rh41 cells (AID 1347108);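 further: series mostly up to about 46 µM; luminescence drop marks cytotoxic hits; nearly all actives have a fitted effect of over 70% in size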
Summary of the method: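 Following a 5-hour attachment period, cells at 500-1,000/well received compounds and were cultured for 48 hours. CellTiter-Glo was added and luminescence read to estimate viable, metabolically active cells.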

[3] = qHTS of pediatric cancer cell lines to identify multiple opportunities for drug repurposing: Confirmatory screen for NB1643 cells (AID 1347109); further: nearly all actives have a fitted effect of over 45% in size
Summary of the method: as §1

[4] = qHTS of pediatric cancer cell lines to identify multiple opportunities for drug repurposing: Confirmatory screen for A673 cells (AID 1347110);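 further: cells exposed to compound for 48 h before the viability read; nearly all actives have a fitted effect of over 65% in size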
Summary of the method: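 Viability was read as ATP luminescence (CellTiter-Glo) after 48 h of compound exposure at 37 C in A673 cells seeded at 500-1,000/well. Titrations reached 46 uM final, with 11 points in the confirmatory screen. Concentration-response curves were fitted directly.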

[5] = qHTS of pediatric cancer cell lines to identify multiple opportunities for drug repurposing: Confirmatory screen for SK-N-MC cells (AID 1347111);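 further: cells exposed to compound for 48 h before the readout; nearly all actives have a fitted effect of over 70% in size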; further: potency means the concentration at half of the fitted maximal effect
Summary of the method: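 Metabolically active cells were quantified by ATP-dependent luminescence (CellTiter-Glo, 15 min at room temperature) following 48 h treatment. Cells had been plated at 500-1,000 per well and settled for 5 h beforehand.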

[6] = qHTS of pediatric cancer cell lines to identify multiple opportunities for drug repurposing: Confirmatory screen for BT-12 cells (AID 1347112); further: nearly all actives have a fitted effect of over 55% in size
Summary of the method: as §1

[7] = qHTS of pediatric cancer cell lines to identify multiple opportunities for drug repurposing: Confirmatory screen for DAOY cells (AID 1347114); further: nearly all actives have a fitted effect of over 65% in size
Summary of the method: (§2)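 Viability measured as metabolically active cells via CellTiter-Glo luminescence following 48 hours of compound exposure, 11-point dilutions in confirmatory testing. 500-1,000 cells/well plated 5 hours before dosing; controls were DMSO and 2.3 µM bortezomib.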

[8] = qHTS of pediatric cancer cell lines to identify multiple opportunities for drug repurposing: Confirmatory screen for NB-EBc1 cells (AID 1347115);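 further: cells exposed to compound for 48 h before the viability read; nearly all actives have a fitted effect of over 45% in size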; further: potency means the concentration at half of the fitted maximal effect
Summary of the method: as §1

[9] = qHTS of pediatric cancer cell lines to identify multiple opportunities for drug repurposing: Confirmatory screen for SJ-GBM2 cells (AID 1347116); further: nearly all actives have a fitted effect of over 60% in size; further: potency means the concentration at half of the fitted maximal effect
Summary of the method: as §2

[10] = qHTS of pediatric cancer cell lines to identify multiple opportunities for drug repurposing: Confirmatory screen for LAN-5 cells (AID 1347113); further: nearly all actives have a fitted effect of over 65% in size
Summary of the method: as §1

In the case of C[C@@H]1C[C@H]2[C@@H]3C[C@H](F)C4=CC(=O)C=C[C@]4(C)[C@@]3(F)[C@@H](O)C[C@]2(C)[C@@]1(O)C(=O)CO, the outcome [1] is reported as “inactive”, the Potency [2] is reported as “inactive” and the Potency [3] is reported as “inactive”. The Potency [4] was “inactive”, the Potency [5] was 13.1 µM (active) and the Potency [6] was “inactive”. The outcome [7] was “inactive”, the Potency [8] was “inactive” and the Potency [9] was “inactive”.

In the case of NCCNCCNCCN, the outcome [1] is reported as “inactive” and the Potency [2] is reported as “inactive”.

For NC1CCN(c2cccc(Cl)n2)CC1, the outcome [1] was “inactive” and the Potency [2] was “inactive”.

With O=C1N=C(O)CN1/N=C/c1ccc(-c2ccc([N+](=O)[O-])cc2)o1 the outcome [1] was “inactive”, the Potency [2] was “inactive” and the Potency [3] was “inactive”. The Potency [4] was “inactive”, the Potency [5] was “inactive” and the Potency [6] was “inactive”. The Potency [10] was “inactive”, the Potency [8] was “inactive” and the Potency [9] was “inactive”.

With O=C(O)CN1C(=O)c2cccc3cccc(c23)C1=O the outcome [1] was “inactive”, the Potency [2] was “inactive” and the Potency [4] was “inactive”. The Potency [5] was 2.93 µM (active), the outcome [7] was “inactive” and the Potency [8] was 26.1 µM (active). For the same compound, the Potency [9] was 16.5 µM (active).

In the case of Oc1ccc(C(O)CNCCCCCCNCC(O)c2ccc(O)c(O)c2)cc1O (stereo not drawn), the outcome [1] is reported as “inactive” and the Potency [2] is reported as “inactive”.

For O=c1[nH]cnc2c1ncn2[C@@H]1O[C@H](CO)[C@@H](O)[C@H]1O, the Potency [2] was “inactive”.

For CC(C)(C)C(=O)C(Oc1ccc(Cl)cc1)n1ccnc1 (stereo not drawn), the Potency [2] was “inactive”.

For CC1=C(/C=C/C(C)=C/C=C/C(C)=C/C(=O)O)C(C)(C)CCC1, the Potency [2] was “inactive”.

For CC(=O)CCC(=O)O, the Potency [2] was “inactive”.

With CCOC(=O)[C@H](CCc1ccccc1)N[C@@H](C)C(=O)N1C(=O)N(C)C[C@H]1C(=O)O the Potency [2] was “inactive”.

In the case of CCCCCCCCCCCCOS(=O)(=O)O, the Potency [2] is reported as “inactive”.

With CC(=O)Oc1c(C)c(C)c2c(c1C)CC[C@@](C)(CCC[C@H](C)CCC[C@H](C)CCCC(C)C)O2 the Potency [2] was “inactive”.
